Assay results taken from PubChem BioAssay AID1159580 (chemical genetic matrix, 2015).
“And” between values parts separate entries of the source, which are not always exact repeats. Identical values can stand only once. About 2,000 (36%) of roughly 5,500 compounds were called active. Another 18% or so got no clear call; they are omitted. No stated cut-off is given here; in the data, active means normalized growth mostly below about 0.91 (no sharp cut-off); inconclusive means no clear call, values can overlap the other calls; inactive means mostly above about 0.92. Some of the results follow.

Experiment: chemical genetic growth profiling, strain panel (AID 1159580);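 further: tested at 20 µM; growth read once vehicle control cultures reached saturation at 30 °C; 1 = growth at the plate median or of vehicle wells; lower values mean less growth of the strain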
Conditions: S. cerevisiae deletion strains, growth OD

Measured: normalized growth

CC1(C)C2CC[C@]3(C)C(C(=O)C=C4[C@@H]5C[C@@](C)(C(=O)O)CC[C@]5(C)CC[C@]43C)[C@@]2(C)CC[C@@H]1O (stereo not given in full)
active: locus YGL078C, strain dbp3, active compounds read low 0.907 | locus YGL173C, strain kem1, active compounds read low 0.876 | locus YKL009W, strain mrt4, active compounds read low 0.864 | locus YKL068W, active compounds read low 1.08 [resistant] | locus YKL085W, strain MDH1 (second series), active compounds read low 1.07 [resistant] | locus YKL085W, strain MDH1, active compounds read low 1.07 [resistant] | locus YMR125W, strain sto1, active compounds read low 1.12 [resistant] | locus YOR001W, strain rrp6, active compounds read low 0.886 | locus YOR184W, strain ser1, active compounds read low 0.857
inactive: locus YAL013W, strain DEP1, active compounds read low 1.02 | locus YAL021C, strain ccr4, active compounds read low 1.02 | locus YAL026C, strain drs2, active compounds read low 0.999 | locus YAL030W, strain snc1, active compounds read low 1 | locus YBL061C, strain skt5, active compounds read low 1.02 | locus YBR009C, strain hhf1, active compounds read low 0.93 | locus YBR021W, strain FUR4, active compounds read low 0.961 | locus YBR023C, strain chs3, active compounds read low 1.02 | locus YBR171W, strain sec66, active compounds read low 1 | locus YBR229C, strain ROT2, active compounds read low 1.06 | locus YBR231C, strain swc5, active compounds read low 1.08 | locus YBR279W, strain paf1, active compounds read low 1.03 | locus YCL011C, strain gbp2, active compounds read low 0.988 | locus YCL016C, strain dcc1, active compounds read low 1.03 | locus YCL029C, strain bik1, active compounds read low 0.956 | locus YCL069W, strain vba3, active compounds read low 1 | locus YCR088W, strain abp1, active compounds read low 1.02 | locus YDL005C, strain med2, active compounds read low 1.01 | locus YDL035C, strain GPR1, active compounds read low 0.873 | locus YDL040C, strain nat1, active compounds read low 1.03 | locus YDL074C, strain BRE1, active compounds read low 1.02 | locus YDL101C, strain DUN1, active compounds read low 1.02 | locus YDL185W, strain tfp1, active compounds read low 1.04 | locus YDL192W, strain arf1, active compounds read low 0.996 | locus YDR001C, strain nth1, active compounds read low 1.01 | locus YDR069C, strain doa4, active compounds read low 1 | locus YDR101C, strain arx1, active compounds read low 0.98 | locus YDR137W, strain rgp1, active compounds read low 0.879 | locus YDR159W, strain sac3, active compounds read low 0.908 | locus YDR162C, strain NBP2, active compounds read low 0.986 | locus YDR195W, strain ref2 1.07 | locus YDR297W, strain sur2, active compounds read low 0.978 | locus YDR318W, strain mcm21, active compounds read low 0.997 | locus YDR334W, strain swr1, active compounds read low 0.964 | locus YDR335W, strain msn5, active compounds read low 1.01 | locus YDR388W, active compounds read low 1.01 | locus YDR392W, strain spt3, active compounds read low 1.02 | locus YDR502C, strain sam2, active compounds read low 0.968 | locus YEL003W, strain gim4, active compounds read low 0.932 | locus YEL037C, strain rad23, active compounds read low 1 | locus YEL061C, strain CIN8 (second series), active compounds read low 1.01 | locus YER015W, strain faa2, active compounds read low 1.02 | locus YER016W, strain bim1, active compounds read low 1.01 | locus YER110C, active compounds read low 1.04 | locus YER111C, strain swi4, active compounds read low 1.03 | locus YER155C, strain BEM2 (second series), active compounds read low 1.13 | locus YER155C, strain BEM2, active compounds read low 1.06 | locus YER167W, strain BCK2, active compounds read low 1.07 | locus YFR010W, strain ubp6, active compounds read low 0.943 | locus YGL086W, strain mad1, active compounds read low 1.01 | locus YGL167C, strain pmr1, active compounds read low 0.996 | locus YGL227W, strain vid30, active compounds read low 1.02 | locus YGL240W, strain doc1, active compounds read low 0.986 | locus YGL248W, strain PDE1, active compounds read low 0.985 | locus YGL253W, strain hxk2, active compounds read low 1.02 | locus YGR078C, strain PAC10, active compounds read low 1.02 | locus YGR135W, strain pre9, active compounds read low 0.981 | locus YGR252W, strain gcn5, active compounds read low 0.833 | locus YHR013C, strain ard1, active compounds read low 1.1 | locus YHR027C, strain rpn1, active compounds read low 0.956 | locus YHR030C, strain SLT2, active compounds read low 1.07 and 0.991 | locus YHR079C, strain IRE1 (second series), active compounds read low 1.02 | locus YHR079C, strain IRE1, active compounds read low 0.973 | locus YHR094C, strain hxt1, active compounds read low 1.03 | locus YHR129C, strain ARP1, active compounds read low 1.07 | locus YHR142W, strain chs7, active compounds read low 1.01 | locus YHR200W, strain rpn10, active compounds read low 1.03 | locus YIL066C, strain RNR3, active compounds read low 1.03 | locus YIL073C, strain SPO22, active compounds read low 0.956 | locus YIL125W, strain kgd1, active compounds read low 1.01 | locus YIR030C, strain dcg1, active compounds read low 1.01 | locus YJL092W, strain hpr5, active compounds read low 1.02 | locus YJL095W, strain BCK1 (second series), active compounds read low 1.02 | locus YJL095W, strain BCK1, active compounds read low 0.971 and 0.979 | locus YJL115W, strain asf1, active compounds read low 1.01 | locus YJL129C, strain trk1, active compounds read low 1.04 | locus YJL134W, strain LCB3, active compounds read low 1.05 | locus YJL154C, strain vps35, active compounds read low 1.01 | locus YJL164C, strain tpk1, active compounds read low 0.946 | locus YJL166W, strain qcr8, active compounds read low 0.974 | locus YJL168C, strain set2, active compounds read low 1.03 | locus YJL187C, strain SWE1 (second series), active compounds read low 1 | locus YJR043C, strain POL32, active compounds read low 0.99 | locus YJR066W, strain TOR1, active compounds read low 0.953 | locus YJR075W, strain HOC1, active compounds read low 1.04 | locus YKL160W, strain elf1, active compounds read low 1.01 | locus YKL190W, strain CNB1, active compounds read low 1.08 | locus YKR001C, strain vps1, active compounds read low 0.992 | locus YKR026C, strain gcn3, active compounds read low 1.02 | locus YKR091W, strain srl3, active compounds read low 1.01 | locus YLL001W, strain dnm1, active compounds read low 0.952 | locus YLL026W, active compounds read low 1.01 | locus YLL041C, strain sdh2, active compounds read low 1.03 | locus YLR027C, strain aat2, active compounds read low 1 | locus YLR039C, strain RIC1, active compounds read low 1.03 | locus YLR058C, strain SHM2, active compounds read low 1.01 | locus YLR102C, strain apc9, active compounds read low 1.03 | locus YLR113W, strain HOG1, active compounds read low 0.974 | locus YLR221C, strain rsa3, active compounds read low 0.918 | locus YLR258W, strain gsy2, active compounds read low 1 | locus YLR262C, strain YPT6 (second series), active compounds read low 0.88 | locus YLR262C, strain YPT6, active compounds read low 0.933 | locus YLR268W, strain sec22, active compounds read low 0.953 | locus YLR320W, strain mms22, active compounds read low 0.941 | locus YLR330W, strain CHS5, active compounds read low 1.06 | locus YLR342W, strain FKS1 (second series), active compounds read low 0.977 | locus YLR342W, strain FKS1, active compounds read low 0.961 | locus YLR357W, strain rsc2, active compounds read low 1.08 | locus YLR370C, strain arc18, active compounds read low 1.04 | locus YLR371W, strain rom2, active compounds read low 1.04 | locus YLR384C, strain iki3, active compounds read low 1.03 | locus YLR418C, strain cdc73, active compounds read low 0.991 | locus YML016C, strain PPZ1, active compounds read low 1.05 | locus YML032C, strain rad52, active compounds read low 0.973 | locus YML120C, strain ndi1, active compounds read low 0.933 | locus YML124C, strain tub3, active compounds read low 1.03 | locus YMR058W, strain fet3, active compounds read low 0.983 | locus YMR078C, strain ctf18, active compounds read low 1.04 | locus YMR129W, active compounds read low 1.02 | locus YMR205C, strain PFK2, active compounds read low 0.99 | locus YMR223W, strain ubp8, active compounds read low 0.978 | locus YMR231W, strain pep5, active compounds read low 0.99 | locus YMR307W, strain GAS1, active compounds read low 0.902 | locus YNL067W, strain RPL9B, active compounds read low 0.987 | locus YNL071W, strain lat1, active compounds read low 0.996 | locus YNL128W, strain TEP1, active compounds read low 1.05 | locus YNL153C, strain GIM3, active compounds read low 0.982 | locus YNL183C, strain NPR1, active compounds read low 0.933 | locus YNL209W, strain ssb2, active compounds read low 1.03 | locus YNL233W, strain BNI4, active compounds read low 0.992 | locus YNL248C, strain rpa49, active compounds read low 1.01 | locus YNL250W, strain rad50, active compounds read low 0.998 | locus YNL271C, strain bni1, active compounds read low 0.994 | locus YNL298W, strain CLA4, active compounds read low 0.942 | locus YNL307C, strain MCK1, active compounds read low 1.03 | locus YNL322C, strain KRE1 (second series), active compounds read low 0.982 | locus YNL322C, strain KRE1, active compounds read low 1.05 | locus YNR049C, strain mso1, active compounds read low 1.03 | locus YNR052C, strain pop2, active compounds read low 0.955 | locus YOL006C, strain TOP1, active compounds read low 0.968 | locus YOL012C, strain htz1 1.55 | locus YOL147C, strain pex11, active compounds read low 1.03 | locus YOR061W, strain CKA2, active compounds read low 1.04 | locus YOR069W, strain VPS5, active compounds read low 1.05 | locus YOR070C, strain gyp1, active compounds read low 1.01 | locus YOR080W, strain dia2, active compounds read low 1 | locus YOR083W, strain WHI5, active compounds read low 0.922 | locus YOR106W, strain vam3, active compounds read low 0.925 | locus YOR136W, strain idh2, active compounds read low 1.01 | locus YOR144C, strain elg1, active compounds read low 1.02 | locus YOR231W, strain MKK1, active compounds read low 0.966 | locus YOR265W, strain rbl2, active compounds read low 1 | locus YOR270C, strain vph1, active compounds read low 0.918 | locus YOR290C, strain snf2, active compounds read low 0.989 | locus YOR316C, strain cot1, active compounds read low 1.03 | locus YPL051W, strain arl3, active compounds read low 1.02 | locus YPL055C, strain LGE1, active compounds read low 1.06 | locus YPL078C, strain atp4, active compounds read low 1.02 | locus YPL106C, strain sse1, active compounds read low 1.13 | locus YPL240C, strain hsp82, active compounds read low 1.01 | locus YPL256C, strain CLN2, active compounds read low 1.05 | locus YPR119W, strain clb2, active compounds read low 1.03 | locus YPR141C, strain kar3, active compounds read low 1.05 | locus YPR163C, strain tif3, active compounds read low 1.03 | locus YPR167C, strain met16, active compounds read low 1.02 | strain wtn01, active compounds read low 0.966
